# Bioassay records (PubChem BioAssay)
# HSF1 inh: HSF1 inhibition; NIH3T3-HGL HSE-luciferase, MG132-induced, luminescence 8 h; stronger effect = lower value; actives 0.77% (n = 300,000); activity change, negative = inhibition, % at 7.5 µM (by protocol); AID 2098;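 active = more than half of replicate wells show activity change below -50%, luminescence cut by over half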;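 note: luciferase reports HSF-1 transcriptional activity via heat shock element; 0% = median of DMSO wells and -100% = zero luminescence signal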
# esBAF inh: SWI/SNF esBAF complex inhibition. mouse ES cells, Bmi1-luciferase knock-in reporter, 24 h; 100% = twice the neutral-well signal. actives 2% (n = 350,000). AID 602393. reporter increase, % at 12.5 µM; in the data active = activation above about 40%;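 note: 0% = median of the plate's neutral control wells and 100% = double that signal; a rise in the Bmi1 reporter signal indicates esBAF inhibition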
# HSF1 activator: increases HSF-1 driven luciferase reporter signal; NIH3T3-HGL HSF-1 luciferase reporter, MG132, 8 h; 100% = twice DMSO control signal; activation, % at 9 µM; actives 1.7% (n = 300,000);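 active = mean replicate activation of at least 50% with a set share of replicates each reaching 50%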;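 note: 0% = median of the neutral control wells and 100% = twice that signal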
# Vif imaging: inhibitors of HIV Vif. HEK293T cells, Vif self-association by quenched fluorescence, imaging, 24 h. inhibition, % at 7.49 µM. actives 0.35% (n = 340,000); in the data active = inhibition above about 50%, passing the limit was not always enough
# Active calls of the source: *; x = no result shown. Only some compounds are listed: those with a hit (about 3.4% of all), similar ones and a draw of the others.
SMILES,HSF1 inh,esBAF inh,HSF1 activator,Vif imaging
Brc1ccc(CNc2ccc3ncccc3c2)cc1,47.1,30.3,79.4*,-1.4
O=C(CN(C(=O)c1ccccc1)C(=O)c1ccccc1)OCc1ccccc1,x,2.7,x,77.5*
O=C(Nc1ccncc1)Nc1cccc(Cl)c1Cl,-0.6,10.4,-1.1,-8.4
COc1ccc(NC(=O)c2cc3ccccc3oc2=O)c(OC)c1,-2.7,47.4*,20.0,-8.4
CO[C@@H]1CN(C)C(=O)c2cc(NC(=O)C3CCCC3)ccc2OC[C@@H](C)N(C)C[C@H]1C,x,0.1,x,x
O=C(NCCc1ccccc1)c1nccc2ccccc12,10.2,80.2*,18.0,-5.0
C[C@H](CO)N1C[C@H](C)[C@@H](CN(C)S(=O)(=O)c2ccc(Cl)cc2)Oc2ccc(NS(=O)(=O)c3ccc(Cl)cc3)cc2CC1=O,x,8.7,x,x
CCC(=O)N[C@H]1CC[C@H](CCNC(=O)Nc2ccc(F)cc2)O[C@@H]1CO,x,5.3,x,x
Clc1ccc(Sc2cnc3ccccc3n2)cc1,25.1,44.7*,30.0,-8.9
Cn1cccc1C(=O)C(=O)Nc1ccc(Cl)cc1,18.2,13.1,36.0,6.1
CC(C)C(=O)Nc1cccc(NC(=O)c2cc3ccccc3o2)c1,14.4,72.1*,44.4,-5.0
Cc1ccc(/C=C2\OC(=O)c3ccccc32)cc1,48.3,73.4*,59.3*,0.2
CCOC(=O)c1c(C)oc2c1c(C(c1ccccc1)N1CCOCC1)c(O)c1ccccc12 (centres undefined),15.8,46.7*,26.0,13.0
CC1(CC(=O)Nc2ccccc2)NC(=S)N(c2ccccc2)N1 (centres undefined),4.7,29.2*,7.1,1.6
COc1ccccc1CNC(=O)C[C@H]1C=C[C@@H](NC(=O)CN(C)C)[C@@H](CO)O1,x,-4.4,x,x
COc1cccc(N=c2oc3ccccc3cc2-c2nc3ccccc3[nH]2)c1,24.6,-18.3,71.0*,-4.8
C[C@H]1CCCCO[C@@H](CN(C)C(=O)Nc2ccc3c(c2)OCO3)[C@@H](C)CN([C@@H](C)CO)C(=O)c2cc(NS(=O)(=O)c3ccccc3)ccc2O1,x,0.6,x,x
O=C(Nc1cccc2cccnc12)c1cccc2ccccc12,x,0.4,x,4.4
c1coc(-c2cnc3ccccc3n2)c1,x,2.8,x,-3.4
CCC(=O)NC(c1ccco1)c1cc(Cl)c2cccnc2c1O (centres undefined),-72.4*,x,-77.8,3.0
COc1ccccc1C(=O)Nc1ccccc1C(=O)NC1CCCCC1,0.0,0.8,-2.5,-11.0
O=C(C1CC1)N1CCCCN2[C@H](C1)[C@@H](c1ccc(C#CC3CCCC3)cc1)[C@@H]2CO,x,0.2,x,x
O=C(Nc1nccs1)c1ccc2ccccc2c1,35.1,6.7,41.9,-2.6
O=C1c2cccc3cccc(c23)C(=O)N1CCc1ccccc1,35.9,x,58.8*,-5.0
O=C(O)CCn1[nH]c(=O)ccc1=O,12.3,-2.8,58.0*,22.6
SMILES,HSF1 inh,esBAF inh,HSF1 activator,Vif imaging
O=[N+]([O-])c1ccc(Oc2ccc(-c3cnc4ccccc4n3)cc2[N+](=O)[O-])cc1,19.1,36.8,40.0,3.4
O=C(/C=C/c1ccc([N+](=O)[O-])cc1)Nc1cccnc1,21.0,22.8,54.1*,-1.5
CCNC(=O)/C(C#N)=C/c1c(N(Cc2ccccc2)Cc2ccccc2)nc2ccccn2c1=O,22.1,x,65.6*,1.3
N#CC(Cc1ccc(OC(F)F)cc1)c1nc2ccccc2[nH]1 (centres undefined),20.7,59.6*,58.9*,-1.3
CO[C@@H]1CC[C@@H]2CCN(C)C(=O)C[C@@H](c3ccccc3)CN(C)C(=O)c3cccc(C#N)c3OC[C@@H]1O2,x,0.5,x,x
Fc1ccc(F)c(C2=NNC(=Nc3ccccc3F)SC2)c1,31.3,x,81.5*,4.7
Cc1ccc(NC(=O)Cc2c(C(=O)O)n(C)c3ccccc23)cc1F,-5.3,x,-6.5,-16.6
FC(F)(F)c1ccccc1Cc1c(-c2ccc(Cl)cc2)nc2ccc(Br)cn12,x,42.4*,x,x
O=C(c1cc(COc2ccccc2)on1)N1CCCC(OCc2cccnc2)C1 (centres undefined),-0.6,0.3,2.8,0.4
C[C@H](CO)N1C[C@H](C)[C@H](CN(C)Cc2ccc(F)cc2)Oc2ncc(C3=CCCC3)cc2C1=O,x,-4.4,x,x
O=[N+]([O-])c1ccccc1CSc1ccccn1,1.7,x,4.3,-1.7
